This test addresses T1, ETS1 (UniProt P14921).
T1 sequence: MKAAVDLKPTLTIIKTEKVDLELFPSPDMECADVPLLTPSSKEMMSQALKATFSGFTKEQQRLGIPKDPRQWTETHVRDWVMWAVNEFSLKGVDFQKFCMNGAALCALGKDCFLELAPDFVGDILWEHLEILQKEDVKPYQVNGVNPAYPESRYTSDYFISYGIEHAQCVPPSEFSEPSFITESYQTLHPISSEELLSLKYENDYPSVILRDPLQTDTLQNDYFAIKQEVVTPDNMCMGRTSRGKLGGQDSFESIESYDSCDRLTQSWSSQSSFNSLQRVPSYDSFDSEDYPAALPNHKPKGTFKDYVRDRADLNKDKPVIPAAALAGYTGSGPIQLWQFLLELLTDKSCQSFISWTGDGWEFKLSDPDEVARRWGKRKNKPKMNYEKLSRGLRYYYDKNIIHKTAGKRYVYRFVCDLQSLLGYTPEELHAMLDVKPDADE
In words: ETS1 binding intensity (PBM fluorescence) in presence of RUNX1, normalised to ETS1-only experiment (arbitrary fluorescence units); higher = stronger binding. Conditions: ETS1 concentration 1 nM; RUNX1 concentration 25 nM.
In the case of CCCGCGACACAAGGCGGATGTGGTACCCTCACTTGT, the ETS1 binding intensity came out at 5070.

For CGAGTAGAGATAGCAGGAAGTGGTTTATTCTGAGGT, the ETS1 binding intensity amounted to 12600.

In the case of CTTAGCGGAAGAGGCGTGACCCAGGCGTACCGCAGG, the ETS1 binding intensity worked out at 1320.

In the case of CCTGCTGCTTCCGCCCGGAGTTGTTGTGGGCTCCAG, the ETS1 binding intensity was found to be 661.

Take GGCAACCGGCCCCGGAAGTTGCGGCAGGTGCGTCCA: the ETS1 binding intensity is 8090.

For ATGTCTTCCTGTACAGGAACTGGGTCCCAGCCGCAG, the ETS1 binding intensity is 4430.

With CTGGTAGAAAAGGAAGCAGGTTGTGGTGAGCATTTA, the ETS1 binding intensity is 1720.

For the sequence GTGGATTTCACATCCTGTCCTAGCGGTATGTTTGTC, the ETS1 binding intensity was determined as 1610.

As for GTTCCTAGGCAGGCAGGATGTGGCTATAAGCTACAT, the ETS1 binding intensity was 6220.

Turning to ACCTGAGCAGGAAGTAGCTGAGGTCGCGGTGCAGCA, the ETS1 binding intensity worked out at 3750.

Take AGGCAAACTACAGGAAGATCCTGCCCGCAACTTGGT: the ETS1 binding intensity was found to be 2160.

On to TACTACTTACCAGCAGGATGTGGTCCCTGCCCACTG, for which the ETS1 binding intensity came to 7040.

Consider AGGTACCAGGCCCGGAAACCACGGAAAGGGGAACTT, for which the ETS1 binding intensity came out at 5500.

On to AGGCTGTGGCGGAAGTGGTCGCGTTACCGCTTGTTT, for which the ETS1 binding intensity is 12100.

As to TTCTTCCGGCAACTGCTGCTGAGGCTGCGGTGGCGG, the ETS1 binding intensity was found to be 899.

Consider GCGCGGCCAGAGAAAGGATGTGGTATAGCAGAAAGT, for which the ETS1 binding intensity came out at 4380.

In the case of CCCTCTCTTCTTCCTCCCCCACCACAAAAGTCACAG, the ETS1 binding intensity is 641.

With GTCTGCTTAAAAACAGGAAACCACATATCTCCACCC, the ETS1 binding intensity came out at 10700.

As for TCGCCCGCCGCTTCCTGTCGCGGCGCCGCAGAGGCC, the ETS1 binding intensity was 1890.

As to ACTTCACTTCCCAACCTCCCCTGTGGTTAGGTGTGG, the ETS1 binding intensity was found to be 548.

Consider TTCAGTCCTGGTTTCCTGTGGTTCTAGGATCTTTAT, for which the ETS1 binding intensity was found to be 957.

Consider GAGCACAGGAAAAGCTGGTGCCAACCACAAGTGCTT, for which the ETS1 binding intensity was determined as 1130.

Regarding CCCACTGATAAGACAGGATGTGGTAAAGAAGCCAGC, the ETS1 binding intensity stood at 22800.

Consider ATACAGACACAGGAAGTTGTGGGGAGTGCAAAAGCC, for which the ETS1 binding intensity was 5680.

With AGGCTCATTTCCTGTTTTCATGTGGTTTAGAGAAAA, the ETS1 binding intensity turned out to be 5130.

Regarding AACCTCCGACTTCCGGCCGCGCAGCGGTGGGCTGAG, the ETS1 binding intensity worked out at 4280.

As for CTGTGCGAGGCAGGATGTGGTCTCCCGCCACCAGGG, the ETS1 binding intensity amounted to 13800.

As for GGCTTCCGCCTGCCGAGCGGCCCCGGACCGCAGGCC, the ETS1 binding intensity amounted to 768.

Turning to GTGGGGGTGACAGGATGCGGGTAGAGGGCTCAGCCA, the ETS1 binding intensity was determined as 2770.

GGATGACATCCGGCACCAACTTAACCACTAATCTCA: the ETS1 binding intensity came out at 1690.

For GGACCGGAAGTTAAGGCGTTCGCGGCGTGTGGTAAG, the ETS1 binding intensity stood at 11800.

In the case of TGTGGAGACAGGAAGCACTAACCTCAAACCTCTTTC, the ETS1 binding intensity amounted to 8830.

Consider TGGCGCTTCCTGTCGCTACCGCTGCGGCCCAGGGCC, for which the ETS1 binding intensity came to 763.

As to TATGGGGCCGGAAGCCATTCACCACAAACACTGTGT, the ETS1 binding intensity came to 9050.

Turning to AACAAACAGTAGGCAGGAAGTGGTTAAACCGAAAGG, the ETS1 binding intensity was 28900.

With ACTGAAAACAGCACAGGATGTGGTCTGCCAGGTGCC, the ETS1 binding intensity came out at 10100.

In the case of AGAAGCTTCTACAGGAAACCACTAATGGAGACAGAG, the ETS1 binding intensity worked out at 1970.

For the sequence GGCTTTCCGTTCAAGGATCTTTTTGCGGTCTTTGTC, the ETS1 binding intensity worked out at 777.

For the sequence GTACGACAGCGGGTTCCGGTGACCACGAAGGCGGCA, the ETS1 binding intensity was 467.

The record behind these values is the supplement of paper PMC10681739.
